# Experimental data published in PubChem BioAssay AID651813 (National Center for Advancing Translational Sciences (NCATS), 2012).
# In all, about 2,100 compounds went through this assay and about 1,100 (52%) were called active. Not shown: some 27% with an inconclusive outcome. The call rests on the fitted dose curve; in most records, active means well fitted inhibition curve with a large enough effect; inconclusive means small, poorly fitted or top-dose-only effect; inactive means no such curve, though single readings can be large or run the other way. The set was probably picked from earlier hits. Some of the results follow.
# Target: DNA dC->dU-editing enzyme APOBEC-3G (Homo sapiens) (UniProt Q9HC16)
# Assay: qHTS for inhibitors of Vif-A3G interactions: Cherry picks counterscreen;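 further: hits raise yellow fluorescence by blocking Vif-driven A3G-eYFP degradation; nearly all actives have a fitted effect of over 70% in size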;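 on max response: max response given as percent of control signal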
# Conditions: HeLa A3G-eYFP + Vif (tagged APOBEC3G with the HIV-1 protein that degrades it), eYFP fluorescence, 24 h
# Method in brief: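 Readout is eYFP fluorescence (488 nm excitation, 500-530 nm emission) measured on Acumen Explorer after 24 h compound exposure, several concentrations, at 37 deg C. Cells: HeLa stably co-expressing Vif and C-terminally eYFP-tagged A3G; MG132 positive control.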
# Potency means the concentration at half of the fitted maximal effect.
# Sequence of DNA dC->dU-editing enzyme APOBEC-3G (Homo sapiens) (Q9HC16 whole entry, looked up): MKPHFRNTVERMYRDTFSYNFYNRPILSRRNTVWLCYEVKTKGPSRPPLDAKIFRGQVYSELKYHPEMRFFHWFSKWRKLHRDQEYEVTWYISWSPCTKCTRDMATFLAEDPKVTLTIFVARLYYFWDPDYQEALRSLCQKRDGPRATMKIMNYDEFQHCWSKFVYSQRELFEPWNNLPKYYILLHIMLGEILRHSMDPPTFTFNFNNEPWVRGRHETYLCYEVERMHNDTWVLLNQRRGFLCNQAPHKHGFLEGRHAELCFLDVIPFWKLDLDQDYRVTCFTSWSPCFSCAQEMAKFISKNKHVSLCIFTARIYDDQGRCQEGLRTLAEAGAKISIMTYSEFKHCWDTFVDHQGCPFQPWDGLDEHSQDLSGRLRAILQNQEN
Compound,Potency,max response
COc1ccc(OC)c(C2CC(=O)c3c([nH]c(C(=O)OCC4CCCO4)c3C)C2)c1 (centres undefined),5.59 µM (active),–
O=C(OCC12CC3CC(CC(C3)C1)C2)c1ccc(NCc2cc(O)ccc2O)cc1,–,39.2% (inactive)
Cc1ccc(F)c(S(=O)(=O)NC(=O)C2(C)CCN2C(=O)Cc2ccc(Cl)cc2Cl)c1 (centres undefined),–,13% (inactive)
CC(=O)c1ccc2cccc3c2c1N=CN3C,12.5 µM (active),–
O=c1cc(-c2ccccc2)[nH]c2ccccc12,3.14 µM (active),–
COc1cc(N2CCCC2)c(OC)cc1/C=C1/NC(=S)NC1=O,–,60.5% (inactive)
COc1ccc(-c2coc3cc4oc(=O)cc(-c5ccccc5)c4cc23)cc1F,2.23 µM (active),–
O=C(CCc1ccccc1)Nc1ccc(Cl)cn1,7.9 µM (active),–
O=C1S/C(=C/c2ccc(N3CCOCC3)o2)C(=O)N1Cc1c(F)cccc1Cl,2.8 µM (active),–
O=C1N/C(=N\N=C\c2ccco2)SC1Cc1ccccc1[N+](=O)[O-] (centres undefined),–,-1.06% (inactive)
N#CC1=C(N)Oc2cc(N)ccc2C1c1ccccc1 (centres undefined),15.8 µM (active),–
COc1ccc(NC(=O)C2Cc3c(-c4cccc(C(C)=O)c4)ccnc3O2)cn1 (centres undefined),1.4 µM (active),–
CCOCCC(=O)Nc1ccc2c(c1)c(=O)n(C)n2C/C=C/c1ccccc1,11.2 µM (active),–
O=C1/C(=C/c2ccc(O)cc2)SC(=S)N1CC1CCCO1 (centres undefined),–,-5.85% (inactive)
CN(C)S(=O)(=O)c1ccc(N2CCCC2)c(C(=O)N2CCN(S(=O)(=O)c3ccc(F)c(F)c3)CC2)c1,–,9.68% (inactive)
CN(C)c1ccc(/C=C2\C(=N)N3N=C(CC(=O)N4CCCCC4)SC3=NC2=O)cc1,4.61 µM (active),–
CCCNc1c(F)c(F)c2c(C)c3ccccc3nc2c1F,12.5 µM (active),–
CCN(CC)c1ccc2cc(-c3nc(-c4ccccc4)no3)c(=O)oc2c1,2.06 µM (active),–
Cc1ccc(O)c(NC(=O)c2cc(-c3ccccc3O)no2)c1,23.1 µM (active),–
COCCNC(=S)N/N=C(\C)c1ccc(OC(F)F)cc1,–,-0.557% (inactive)
CCS(=O)(=O)N1N=C(c2ccc(C)cc2)CC1c1cc2ccc(OC)cc2nc1Cl (centres undefined),–,-6.38% (inactive)
O=C1CC(c2ccccc2)Cc2[nH]c(=O)c(-c3nc(-c4cccc(Cl)c4)cs3)cc21 (centres undefined),2.59 µM (active),–
O=C1S/C(=C\c2ccc(N3CCOCC3)o2)C(=O)N1c1ccccc1,1.98 µM (active),–
O=C(O)c1ccccc1/C=N/Nc1ccc(S(=O)(=O)N2CCOCC2)cc1[N+](=O)[O-],–,-0.239% (inactive)

Compound,Potency,max response
COc1ccc2cc(C(=O)C3CCCN(Cc4ccccn4)C3)ccc2c1 (centres undefined),–,-1.88% (inactive)
Cc1ccc(N=C2NC(=O)/C(=C/c3cn(C)c4ccccc34)S2)cc1C,17.7 µM (active),–
CCOC(=O)c1cc(-c2ccccc2)sc1NC(=S)Nc1cc(C)ccn1,18.4 µM (active),–
Cc1cc(N/N=C/c2ccc([N+](=O)[O-])o2)nc2ccccc12,23.1 µM (active),–
CN(C)C(=O)c1cccc(-c2cnc3c(NC=O)cc(-c4ccccc4F)cn23)c1,–,-0.0482% (inactive)
CN(C)c1ccc(/C=C/c2nc3ccccc3c(=O)n2CCO)cc1,20.6 µM (active),–
CCOc1ccc(CCNC(=O)c2ccc(Cn3c(=O)c4cccn4c4cccnc43)cc2)cc1,–,-3.64% (inactive)
NC(=O)c1cccc(-c2ccnc3c2CC(C(=O)NCc2ccco2)O3)c1 (centres undefined),17.7 µM (active),–
CCOC(=O)c1c(C)nc2sc(C(=O)Nc3ccc(OC)cc3)c(N)c2c1-c1ccc(OC)cc1,1.98 µM (active),–
COc1cc(/C=C2/CCC/C(=C\c3cc(O)c(OC)c(Cl)c3)C2=O)cc(Cl)c1O,14.6 µM (active),–
COc1cc(/C=C(/C#N)c2nc3ccccc3[nH]2)ccc1OCC(=O)Nc1ccccc1C(C)C,13 µM (active),–
O=C1NC(c2cccc(Cl)c2)Nc2ccccc21 (centres undefined),12.5 µM (active),–
COC(=O)c1sccc1S(=O)(=O)N(CC(=O)Nc1cc(F)ccc1F)c1ccc(C)c(C)c1,–,-2.7% (inactive)
O=C(Nc1cc(=O)[nH]c(=O)[nH]1)c1cc(Cl)ccc1Cl,3.14 µM (active),–
O=C(c1[nH]c(C(F)(F)F)nc1-c1ccccc1)N1CCN(c2cccc(C(F)(F)F)n2)CC1,6.27 µM (active),–
O=[N+]([O-])c1ccccc1S(=O)(=O)Nc1ccc(-c2ccc(N3CCOCC3)nn2)cc1,–,0.357% (inactive)
CCN(CC)c1ccc(NC(=O)c2cccc(F)c2)c(C)c1,4.98 µM (active),–
O=[N+]([O-])c1ccc(N/N=C/c2c[nH]c3ccccc23)c(S(=O)(=O)Nc2ccc(Cl)cc2)c1,23.1 µM (active),–
CCOc1ccc(S(=O)(=O)Nc2cc3c(C(=O)OC)c(COC)oc3c3ccccc23)cc1,0.461 µM (active),–
CNc1ccc(/C=C/c2ccnc3ccccc23)cc1,16.4 µM (active),–
Cc1cc(/C=C2\SC(=S)N(C)C2=O)c(C)n1-c1ccc(O)cc1,20.6 µM (active),–
CN(C)c1ccc(/C=C2\SC(N3CCCCC3)=NC2=O)cc1,20.6 µM (active),–
Cc1cc2nc3c(=O)n(C4CCCCC4)c(=O)[nH]c3nc2cc1N,7.31 µM (active),–
OCC[n+]1ccc(/C=C/c2c[nH]c3ccccc23)cc1,18.4 µM (active),–

Compound,Potency,max response
O=C(/C=C/c1ccco1)NC(=S)Nc1cccc(-c2nc3ccccc3o2)c1,4.98 µM (active),–
N#CCC(=O)N/N=C/c1ccc(N2N=C(c3ccccc3)CC2c2ccccc2)cc1 (centres undefined),16.4 µM (active),–
Cc1c(C(=O)Nc2cccnc2)oc2ccc(Br)cc12,12.5 µM (active),–
CN1CCc2c(sc(NC(=O)CSc3ccc(F)cc3)c2-c2nc3ccccc3s2)C1,2.59 µM (active),–
CC(=O)Nc1sc(/C(C#N)=C/c2ccc(Cl)c(Cl)c2)nc1-c1ccc(C)cc1,0.731 µM (active),–
CN(C)c1ccc(/C=C2\Cc3ccccc3C2=O)cc1,2.59 µM (active),–
O=C(Cn1cnc2c(cnn2-c2ccc(F)cc2)c1=O)NCc1ccco1,17.7 µM (active),–
CCOC(=O)/C=c1/s/c(=C\c2c(OC)ccc3ccccc23)c(=O)n1CC(=O)NCC1CCCO1 (centres undefined),11.2 µM (active),–
CC1=CN2C(=N)/C(=C/c3ccc([N+](=O)[O-])o3)C(=O)N=C2S1,17.7 µM (active),–
Cn1nnnc1SCCNCc1cc(Br)ccc1OCc1ccccc1Cl,–,-13.4% (inactive)
Cc1c(C(=O)OC2CCCCC2)[nH]c2c1C(=O)CC(c1ccccc1Cl)C2 (centres undefined),9.2 µM (active),–
CCCCn1c(N)c(N(CCC(C)C)C(=O)c2ccc([N+](=O)[O-])o2)c(=O)[nH]c1=O,–,-4.38% (inactive)
COc1ccc(-c2cnnc(N/N=C/c3ccc(O)c(OC)c3)n2)cc1,8.86 µM (active),–
CC(=O)Nc1ccc(S(=O)(=O)N2CCSc3ccccc32)cc1,4.98 µM (active),–
O=c1[nH]c2cc(Br)cnc2nc1/C=C(\O)c1ccc(F)cc1,18.4 µM (active),–
Nc1c(C(=O)C2CC2)sc2nc(-c3cccs3)cc(C(F)(F)F)c12,0.461 µM (active),–
C=CCN1C(=O)/C(=C2/Sc3ccc(OC)cc3N2C)SC1=Nc1cccc(O)c1,18.4 µM (active),–
CCOC(=O)N1CCN(C(=O)c2[nH]c(C(F)(F)F)nc2-c2ccccc2)CC1,15.8 µM (active),–
O=C(O)CCCN1C(=O)/C(=C\C(Cl)=C\c2ccccc2)SC1=S,5.59 µM (active),–
CCOc1cc(/C=C2\CN(C)C/C(=C\c3ccc(O)c(OCC)c3)C2=O)ccc1O,5.59 µM (active),–
CC(C)(C)n1ncc2c(=O)n(CC(=O)NCc3ccc(F)cc3)cnc21,7.9 µM (active),–
O=C1CSC(=S)N1Cc1cccnc1,4.11 µM (active),–
CCOc1ccc(S(=O)(=O)N(CC(=O)N/N=C/c2ccc(-c3ccc([N+](=O)[O-])cc3)o2)c2ccccc2)cc1,11.2 µM (active),–
COC(=O)/C(=C\Nc1ccc(Cl)cc1Cl)NC(=O)c1ccc(OC)cc1,1.98 µM (active),–

Compound,Potency,max response
CCCCN1C(=O)/C(=C/C=C2\Oc3ccccc3N2CC)SC1=S,–,51.7% (inactive)
COC(=O)c1sc2cc([N+](=O)[O-])cc(SCC(C)C)c2c1N,8.2 µM (active),–
C=CCSc1nnc(C)c(/C=C/Nc2ccc(Cl)cc2)n1,20.6 µM (active),–
CC(=O)Nc1cccc(-c2ccnc3c2CC(C(=O)NCc2cccs2)O3)c1 (centres undefined),2.23 µM (active),–
CCCCOc1ccc(/C=C/C2=CC(C)(C)NC(=S)N2)cc1OCC,–,-1.97% (inactive)
COc1ccc(C)c(Cn2c(-c3nonc3N)nc3ccccc32)c1,3.14 µM (active),–
COc1ccc(Cl)cc1NC(=O)CN(C)CC(=O)Nc1ccccc1N1CCOCC1,1.58 µM (active),–
Cc1cc(/C=C2\SC(=S)N(Cc3ccco3)C2=O)c(C)n1-c1cccnc1,9.2 µM (active),–
N#C/C(=C\c1ccc(-c2ccc(F)cc2F)o1)c1nc2ccccc2[nH]1,8.2 µM (active),–
Cc1ccc(/C=N/NC(=O)CCCOc2ccc(Cl)cc2Cl)cc1,7.9 µM (active),–
Cc1ccc(N=Cc2c(O)n(-c3nccs3)c(=O)c3ccccc23)c(C)c1,–,-1.11% (inactive)
COc1cc(C2Nc3ccc4ncccc4c3C3=C2C(=O)CCC3)cc(OC)c1O (centres undefined),11.2 µM (active),–
O=C(NCc1ccccc1Cl)c1cccc2c1C(=O)c1ccc(-c3ccc(OC(F)(F)F)cc3)cc1S2(=O)=O,18.4 µM (active),–
CC(CC(=O)Nc1ccc2c(c1)c(=O)n(C)n2Cc1ccc(F)cc1)c1ccccc1 (centres undefined),–,-26% (inactive)
Cc1cc2nc3c(=O)n(CCc4ccccc4)c(=O)[nH]c3nc2cc1N,3.66 µM (active),–
COc1ccccc1Nc1nnc(SCC2CCCCO2)s1 (centres undefined),17.7 µM (active),–
O=[N+]([O-])c1ccccc1SNc1ccccc1,–,-7.81% (inactive)
COc1ccc(-c2cc(C(F)F)n3ncc(C(=O)N4CCc5ccccc54)c3n2)cc1,2.23 µM (active),–
CN(/N=C/c1ccc(N(C)C)cc1)C1=NS(=O)(=O)c2ccccc21,5.59 µM (active),–
COc1ccc(C2=NOC(C(=O)NCc3ccc(F)cc3)C2)cc1 (centres undefined),–,-20.8% (inactive)
CC(=O)Nc1ccc(-c2ccnc3c2CC(C)(C(=O)NCc2ccco2)O3)cc1 (centres undefined),7.04 µM (active),–
COc1ccc(S(=O)(=O)NCc2ccccn2)cc1NC(=O)c1ccccc1,15.8 µM (active),–
